# PMC7862700, “An all-to-all approach to the identification of sequence-specific readers for epigenetic DNA modifications on cytosine”
# Columns and labels:
# Test in all cases: DAPPL (digital affinity profiling via proximity ligation, sequencing); 10 mM Tris-HCl pH 7.5, 50 mM NaCl, 1 mM DTT, 4% glycerol, room temperature, 30 min; GST-TFs on glutathione beads, 16-mer random dsDNA library, 0.1% formaldehyde crosslink after washing; high values mean tight binding
# FEV = molecular target: T1, FEV (Homo sapiens, UniProt Q99581 1-238); conditions: protein: recombinant; tags: N-terminal GST; dsDNA, one strand shown
# T1 sequence: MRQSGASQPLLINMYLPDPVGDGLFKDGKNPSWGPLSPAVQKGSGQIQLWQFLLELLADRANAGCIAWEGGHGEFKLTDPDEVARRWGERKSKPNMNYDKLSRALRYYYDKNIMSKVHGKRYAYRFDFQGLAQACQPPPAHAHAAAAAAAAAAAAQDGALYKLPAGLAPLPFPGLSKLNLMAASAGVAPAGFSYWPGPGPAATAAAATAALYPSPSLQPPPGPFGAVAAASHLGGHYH
# Procedure, shortened: (§1)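 Human transcription factors fused to GST were expressed in yeast, captured on glutathione beads, given DNA barcodes and pooled with a GST-only negative control. Pools were incubated with 200 nmole of a 16-mer random double-stranded DNA library in Tris/NaCl/DTT/glycerol buffer at room temperature for 30 min. They were then washed, crosslinked with 0.1% formaldehyde, proximity-ligated (BsaI/T4 ligase, 1 h, 37 °C), PCR-amplified and sequenced on an Illumina NextSeq500. Binding signal is each 6-mer's read frequency for a factor divided by its frequency for the GST control.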
# ETV5 = ETV5 (Homo sapiens, UniProt P41161 1-510); conditions: protein: recombinant; tags: N-terminal GST; dsDNA, one strand shown
# Procedure, shortened: as §1
# HSF1 = HSF1 (Homo sapiens, UniProt Q00613 1-529); conditions: protein: recombinant; tags: N-terminal GST; chain copies: 3; dsDNA, one strand shown
# Procedure, shortened: as §1
# SPIC = molecular target: T2, SPIC (Homo sapiens, UniProt Q8N5J4 1-248); conditions: protein: recombinant; tags: N-terminal GST; dsDNA, one strand shown
# T2 sequence: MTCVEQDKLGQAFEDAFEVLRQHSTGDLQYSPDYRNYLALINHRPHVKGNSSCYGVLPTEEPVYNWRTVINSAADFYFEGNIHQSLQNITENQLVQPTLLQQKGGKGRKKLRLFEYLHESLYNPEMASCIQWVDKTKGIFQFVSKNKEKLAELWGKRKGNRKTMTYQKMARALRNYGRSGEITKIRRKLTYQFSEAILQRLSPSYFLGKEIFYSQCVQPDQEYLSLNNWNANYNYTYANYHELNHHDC
# Procedure, shortened: as §1
# ELF4 = ELF4 (Homo sapiens, UniProt Q99607 1-663); conditions: protein: recombinant; tags: N-terminal GST; dsDNA, one strand shown
# Procedure, shortened: as §1
# ELK4 = molecular target: T3, ELK4 (Homo sapiens, UniProt P28324-2 1-405); conditions: protein: recombinant; tags: N-terminal GST; dsDNA, one strand shown
# T3 sequence: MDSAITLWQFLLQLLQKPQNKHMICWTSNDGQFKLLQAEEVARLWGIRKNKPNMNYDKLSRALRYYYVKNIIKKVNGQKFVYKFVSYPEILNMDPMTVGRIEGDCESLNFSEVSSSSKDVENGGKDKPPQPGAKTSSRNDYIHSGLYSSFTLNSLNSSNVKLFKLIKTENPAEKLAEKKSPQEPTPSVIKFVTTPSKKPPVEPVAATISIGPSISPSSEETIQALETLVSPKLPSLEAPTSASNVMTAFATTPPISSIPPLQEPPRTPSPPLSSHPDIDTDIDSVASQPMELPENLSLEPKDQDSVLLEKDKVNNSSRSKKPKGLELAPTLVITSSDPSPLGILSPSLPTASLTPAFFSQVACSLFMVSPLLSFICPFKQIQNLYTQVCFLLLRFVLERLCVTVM
# Procedure, shortened: as §1
# ETV2 = molecular target: T4, ETV2 (Homo sapiens, UniProt O00321 1-342); conditions: protein: recombinant; tags: N-terminal GST; dsDNA, one strand shown
# T4 sequence: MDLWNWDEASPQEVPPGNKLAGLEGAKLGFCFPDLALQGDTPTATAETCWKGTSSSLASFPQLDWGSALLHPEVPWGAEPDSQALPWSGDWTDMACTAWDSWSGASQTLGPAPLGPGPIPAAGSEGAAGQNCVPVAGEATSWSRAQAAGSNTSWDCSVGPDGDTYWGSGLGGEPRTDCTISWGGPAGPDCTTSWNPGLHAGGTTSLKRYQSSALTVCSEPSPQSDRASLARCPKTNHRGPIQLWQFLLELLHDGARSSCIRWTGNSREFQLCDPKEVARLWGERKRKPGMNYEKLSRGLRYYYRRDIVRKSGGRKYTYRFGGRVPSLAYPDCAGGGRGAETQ
# Procedure, shortened: as §1
# ELF3 = molecular target: T5, ELF3 (Homo sapiens, UniProt P78545 1-371); conditions: protein: recombinant; tags: N-terminal GST; dsDNA, one strand shown
# T5 sequence: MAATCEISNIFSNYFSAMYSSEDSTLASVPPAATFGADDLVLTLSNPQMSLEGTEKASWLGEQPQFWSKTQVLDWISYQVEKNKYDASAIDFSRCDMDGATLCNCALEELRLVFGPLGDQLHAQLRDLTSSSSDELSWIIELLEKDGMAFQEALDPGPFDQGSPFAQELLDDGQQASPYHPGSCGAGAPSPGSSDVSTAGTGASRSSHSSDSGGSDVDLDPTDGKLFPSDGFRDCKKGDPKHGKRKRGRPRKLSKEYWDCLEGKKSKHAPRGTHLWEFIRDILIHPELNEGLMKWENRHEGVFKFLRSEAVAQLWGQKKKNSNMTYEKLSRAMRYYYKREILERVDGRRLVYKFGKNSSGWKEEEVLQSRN
# Procedure, shortened: as §1
# CRX = CRX (Homo sapiens, UniProt O43186 1-299); conditions: protein: recombinant; tags: N-terminal GST; dsDNA, one strand shown
# Procedure, shortened: as §1
# ETV1 = ETV1 (Homo sapiens, UniProt P50549 1-477); conditions: protein: recombinant; tags: N-terminal GST; dsDNA, one strand shown
# Procedure, shortened: as §1
# ERF = molecular target: T6, ERF (Homo sapiens, UniProt P50548 1-548); conditions: protein: recombinant; tags: N-terminal GST; dsDNA, one strand shown
# T6 sequence: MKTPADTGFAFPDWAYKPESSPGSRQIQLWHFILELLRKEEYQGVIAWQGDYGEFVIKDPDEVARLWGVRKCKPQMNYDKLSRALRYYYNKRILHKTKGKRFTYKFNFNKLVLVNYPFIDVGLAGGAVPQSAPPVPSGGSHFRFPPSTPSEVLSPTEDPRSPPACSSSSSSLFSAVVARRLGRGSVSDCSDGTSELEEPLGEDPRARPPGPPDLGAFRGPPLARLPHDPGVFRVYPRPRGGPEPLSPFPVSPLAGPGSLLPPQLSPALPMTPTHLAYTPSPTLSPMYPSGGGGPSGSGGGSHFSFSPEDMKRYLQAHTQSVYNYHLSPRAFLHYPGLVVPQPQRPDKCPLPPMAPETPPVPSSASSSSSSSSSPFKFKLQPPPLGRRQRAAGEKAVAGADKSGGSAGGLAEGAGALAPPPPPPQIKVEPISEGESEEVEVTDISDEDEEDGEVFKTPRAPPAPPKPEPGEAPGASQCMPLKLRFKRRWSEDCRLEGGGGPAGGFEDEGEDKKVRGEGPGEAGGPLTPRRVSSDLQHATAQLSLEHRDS
# Procedure, shortened: as §1
# ETV3L = molecular target: T7, ETV3L (Homo sapiens, UniProt Q6ZN32 1-361); conditions: protein: recombinant; tags: N-terminal GST; dsDNA, one strand shown
# T7 sequence: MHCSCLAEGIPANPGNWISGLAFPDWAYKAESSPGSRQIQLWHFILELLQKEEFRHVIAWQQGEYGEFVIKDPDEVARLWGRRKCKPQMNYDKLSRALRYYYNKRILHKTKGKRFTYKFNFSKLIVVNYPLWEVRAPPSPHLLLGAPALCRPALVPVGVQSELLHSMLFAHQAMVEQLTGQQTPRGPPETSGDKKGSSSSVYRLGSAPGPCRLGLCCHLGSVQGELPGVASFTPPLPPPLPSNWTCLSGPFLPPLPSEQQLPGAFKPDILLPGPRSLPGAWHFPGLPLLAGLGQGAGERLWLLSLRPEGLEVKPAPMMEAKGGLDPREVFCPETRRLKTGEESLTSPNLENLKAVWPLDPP
# Procedure, shortened: as §1
# ETS2 = molecular target: T8, ETS2 (Homo sapiens, UniProt P15036 1-469); conditions: protein: recombinant; tags: N-terminal GST; dsDNA, one strand shown
# T8 sequence: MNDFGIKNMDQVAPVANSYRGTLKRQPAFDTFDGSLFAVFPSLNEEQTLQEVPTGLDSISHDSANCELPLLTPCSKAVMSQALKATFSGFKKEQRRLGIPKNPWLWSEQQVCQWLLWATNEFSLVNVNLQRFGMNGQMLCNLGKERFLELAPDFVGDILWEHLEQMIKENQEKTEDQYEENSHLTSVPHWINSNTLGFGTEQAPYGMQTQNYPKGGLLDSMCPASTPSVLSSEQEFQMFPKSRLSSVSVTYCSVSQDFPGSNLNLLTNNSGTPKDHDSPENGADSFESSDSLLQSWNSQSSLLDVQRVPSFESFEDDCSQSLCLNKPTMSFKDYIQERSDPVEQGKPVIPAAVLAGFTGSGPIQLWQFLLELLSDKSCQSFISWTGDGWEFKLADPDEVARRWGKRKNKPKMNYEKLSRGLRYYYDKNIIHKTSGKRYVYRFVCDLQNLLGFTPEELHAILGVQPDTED
# Procedure, shortened: as §1
# SPDEF = molecular target: T9, SPDEF (Homo sapiens, UniProt O95238 1-335); conditions: protein: recombinant; tags: N-terminal GST; dsDNA, one strand shown
# T9 sequence: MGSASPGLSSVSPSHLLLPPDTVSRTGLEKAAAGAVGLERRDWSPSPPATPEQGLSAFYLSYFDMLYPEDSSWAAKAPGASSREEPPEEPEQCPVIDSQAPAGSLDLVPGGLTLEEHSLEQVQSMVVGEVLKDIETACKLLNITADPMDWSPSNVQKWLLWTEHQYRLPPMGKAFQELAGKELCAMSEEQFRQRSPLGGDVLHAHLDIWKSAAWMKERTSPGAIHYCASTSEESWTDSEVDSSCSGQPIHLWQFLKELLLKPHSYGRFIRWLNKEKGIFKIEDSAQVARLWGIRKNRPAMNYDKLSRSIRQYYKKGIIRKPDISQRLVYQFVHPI
# Procedure, shortened: as §1
# ETV7 = molecular target: T10, ETV7 (Homo sapiens, UniProt Q9Y603 1-341); conditions: protein: recombinant; tags: N-terminal GST; dsDNA, one strand shown
# T10 sequence: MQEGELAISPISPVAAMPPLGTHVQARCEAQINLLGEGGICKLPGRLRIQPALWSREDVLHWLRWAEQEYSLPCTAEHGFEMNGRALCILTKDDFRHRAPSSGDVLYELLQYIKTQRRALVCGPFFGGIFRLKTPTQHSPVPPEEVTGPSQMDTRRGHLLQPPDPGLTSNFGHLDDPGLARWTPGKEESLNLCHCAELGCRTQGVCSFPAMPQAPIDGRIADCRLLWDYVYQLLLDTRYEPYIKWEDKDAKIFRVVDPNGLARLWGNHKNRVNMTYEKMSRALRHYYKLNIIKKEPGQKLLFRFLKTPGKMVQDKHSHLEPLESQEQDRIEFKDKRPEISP
# Procedure, shortened: as §1
# ELF5 = molecular target: T11, ELF5 (Homo sapiens, UniProt Q9UKW6-2 1-255); conditions: protein: recombinant; tags: N-terminal GST; dsDNA, one strand shown
# T11 sequence: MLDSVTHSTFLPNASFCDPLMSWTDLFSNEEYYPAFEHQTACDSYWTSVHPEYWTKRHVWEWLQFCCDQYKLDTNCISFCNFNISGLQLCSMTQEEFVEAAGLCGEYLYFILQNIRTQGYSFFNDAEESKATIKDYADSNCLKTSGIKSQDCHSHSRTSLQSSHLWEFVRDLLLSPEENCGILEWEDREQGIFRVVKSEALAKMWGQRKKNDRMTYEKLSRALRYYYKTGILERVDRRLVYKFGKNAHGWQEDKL
# Procedure, shortened: as §1
# ETV3 = molecular target: T12, ETV3 (Homo sapiens, UniProt P41162-2 1-143); conditions: protein: recombinant; tags: N-terminal GST; dsDNA, one strand shown
# T12 sequence: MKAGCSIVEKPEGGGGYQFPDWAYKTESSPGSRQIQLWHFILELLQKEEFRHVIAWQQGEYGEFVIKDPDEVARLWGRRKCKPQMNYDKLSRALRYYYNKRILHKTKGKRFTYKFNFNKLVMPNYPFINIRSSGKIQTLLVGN
# Procedure, shortened: as §1
# ETV6 = ETV6 (Homo sapiens, UniProt P41212 1-452); conditions: protein: recombinant; tags: N-terminal GST; dsDNA, one strand shown
# Procedure, shortened: as §1
# Sequence of ETV6 (P41212 whole entry): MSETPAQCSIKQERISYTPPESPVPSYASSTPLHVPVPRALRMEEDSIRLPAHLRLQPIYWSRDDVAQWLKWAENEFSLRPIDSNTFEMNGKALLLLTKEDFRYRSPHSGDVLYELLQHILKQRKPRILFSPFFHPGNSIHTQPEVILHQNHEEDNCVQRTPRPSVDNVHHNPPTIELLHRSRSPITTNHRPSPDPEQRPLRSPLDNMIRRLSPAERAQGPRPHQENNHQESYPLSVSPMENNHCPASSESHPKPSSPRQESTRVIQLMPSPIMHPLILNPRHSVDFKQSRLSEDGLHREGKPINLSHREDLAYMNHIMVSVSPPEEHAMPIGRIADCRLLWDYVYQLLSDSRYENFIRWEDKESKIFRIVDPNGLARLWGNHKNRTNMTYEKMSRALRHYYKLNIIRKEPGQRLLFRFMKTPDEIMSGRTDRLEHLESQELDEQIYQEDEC
# Sequence of HSF1 (Q00613 whole entry): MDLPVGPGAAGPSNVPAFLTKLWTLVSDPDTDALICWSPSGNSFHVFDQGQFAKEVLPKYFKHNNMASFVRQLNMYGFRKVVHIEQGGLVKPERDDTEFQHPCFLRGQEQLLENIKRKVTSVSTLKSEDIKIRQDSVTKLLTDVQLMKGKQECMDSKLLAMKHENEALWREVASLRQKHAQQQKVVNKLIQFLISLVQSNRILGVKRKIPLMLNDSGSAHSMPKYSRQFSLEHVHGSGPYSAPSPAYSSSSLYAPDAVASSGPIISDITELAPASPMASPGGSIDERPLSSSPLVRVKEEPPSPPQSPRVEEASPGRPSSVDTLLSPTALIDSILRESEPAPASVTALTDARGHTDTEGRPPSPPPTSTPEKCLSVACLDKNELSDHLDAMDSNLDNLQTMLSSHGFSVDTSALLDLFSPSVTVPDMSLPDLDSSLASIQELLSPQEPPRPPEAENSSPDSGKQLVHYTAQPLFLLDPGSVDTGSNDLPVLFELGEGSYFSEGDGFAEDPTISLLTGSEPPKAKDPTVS
# Sequence of ELF4 (Q99607 whole entry): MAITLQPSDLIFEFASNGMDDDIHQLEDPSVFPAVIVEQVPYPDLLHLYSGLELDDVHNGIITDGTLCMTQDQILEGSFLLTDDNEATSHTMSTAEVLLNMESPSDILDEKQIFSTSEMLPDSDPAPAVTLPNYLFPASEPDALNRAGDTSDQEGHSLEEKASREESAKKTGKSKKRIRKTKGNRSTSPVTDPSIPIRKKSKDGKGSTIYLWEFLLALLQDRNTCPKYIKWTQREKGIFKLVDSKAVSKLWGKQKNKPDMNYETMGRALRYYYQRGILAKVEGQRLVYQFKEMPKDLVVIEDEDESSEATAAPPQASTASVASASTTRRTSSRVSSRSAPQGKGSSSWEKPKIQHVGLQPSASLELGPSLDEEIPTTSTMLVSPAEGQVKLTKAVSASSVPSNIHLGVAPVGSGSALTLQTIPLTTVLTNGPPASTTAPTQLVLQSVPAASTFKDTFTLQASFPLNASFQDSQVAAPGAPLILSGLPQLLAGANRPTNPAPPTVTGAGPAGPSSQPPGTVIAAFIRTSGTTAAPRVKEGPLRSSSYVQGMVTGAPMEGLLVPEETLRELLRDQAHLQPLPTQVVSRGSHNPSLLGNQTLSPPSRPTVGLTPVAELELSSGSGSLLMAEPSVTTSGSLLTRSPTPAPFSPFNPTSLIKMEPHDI
# Sequence of CRX (O43186 whole entry): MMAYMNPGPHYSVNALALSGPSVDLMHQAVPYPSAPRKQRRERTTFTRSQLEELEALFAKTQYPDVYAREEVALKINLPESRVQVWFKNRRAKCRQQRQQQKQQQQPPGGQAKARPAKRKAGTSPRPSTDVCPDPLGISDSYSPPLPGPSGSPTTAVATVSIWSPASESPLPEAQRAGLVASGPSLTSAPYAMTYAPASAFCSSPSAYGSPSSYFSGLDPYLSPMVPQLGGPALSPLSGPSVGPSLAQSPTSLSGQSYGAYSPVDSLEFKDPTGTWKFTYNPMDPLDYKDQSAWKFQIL
# Sequence of ETV1 (P50549 whole entry): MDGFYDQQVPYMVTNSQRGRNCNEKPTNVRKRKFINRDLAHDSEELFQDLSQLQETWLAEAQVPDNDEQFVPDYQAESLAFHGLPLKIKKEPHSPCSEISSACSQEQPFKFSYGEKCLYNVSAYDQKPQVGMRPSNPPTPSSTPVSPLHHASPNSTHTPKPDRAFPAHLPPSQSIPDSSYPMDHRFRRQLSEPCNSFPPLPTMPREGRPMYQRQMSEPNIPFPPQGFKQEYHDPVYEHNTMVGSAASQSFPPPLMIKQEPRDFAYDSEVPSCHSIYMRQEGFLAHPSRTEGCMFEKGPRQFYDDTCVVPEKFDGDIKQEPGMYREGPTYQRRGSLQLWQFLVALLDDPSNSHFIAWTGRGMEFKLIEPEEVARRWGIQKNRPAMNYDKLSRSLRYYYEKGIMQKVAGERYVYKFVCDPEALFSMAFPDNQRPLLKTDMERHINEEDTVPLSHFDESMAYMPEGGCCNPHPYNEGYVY
# Sequence of ETV5 (P41161 whole entry): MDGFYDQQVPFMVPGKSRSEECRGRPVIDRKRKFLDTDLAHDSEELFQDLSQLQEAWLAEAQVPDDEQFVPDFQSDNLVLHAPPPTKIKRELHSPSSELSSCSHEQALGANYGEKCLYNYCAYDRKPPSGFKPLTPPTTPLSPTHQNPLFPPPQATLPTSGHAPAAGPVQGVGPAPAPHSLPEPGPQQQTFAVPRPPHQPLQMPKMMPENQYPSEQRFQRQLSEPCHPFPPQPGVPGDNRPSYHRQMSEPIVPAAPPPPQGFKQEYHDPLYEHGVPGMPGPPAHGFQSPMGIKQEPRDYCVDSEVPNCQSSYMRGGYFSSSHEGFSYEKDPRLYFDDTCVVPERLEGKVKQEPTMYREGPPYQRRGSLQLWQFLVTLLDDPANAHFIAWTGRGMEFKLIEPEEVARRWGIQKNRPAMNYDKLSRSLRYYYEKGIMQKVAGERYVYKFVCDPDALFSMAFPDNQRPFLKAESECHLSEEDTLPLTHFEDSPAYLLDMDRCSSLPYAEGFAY
sequence,measurement,setting,value
AATGCC,binding signal,FEV,"1.23 fold enrichment (6-mer frequency, TF over GST control)"
same,binding signal,ETV5,"1.2 fold enrichment (6-mer frequency, TF over GST control)"
same,binding signal,HSF1,"1.07 fold enrichment (6-mer frequency, TF over GST control)"
same,binding signal,SPIC,"1.07 fold enrichment (6-mer frequency, TF over GST control)"
same,binding signal,ELF4,"1.21 fold enrichment (6-mer frequency, TF over GST control)"
same,binding signal,ELK4,"1.16 fold enrichment (6-mer frequency, TF over GST control)"
same,binding signal,ETV2,"1.06 fold enrichment (6-mer frequency, TF over GST control)"
same,binding signal,ELF3,"1.24 fold enrichment (6-mer frequency, TF over GST control)"
same,binding signal,CRX,"1.16 fold enrichment (6-mer frequency, TF over GST control)"
same,binding signal,ETV1,"1.11 fold enrichment (6-mer frequency, TF over GST control)"
same,binding signal,ERF,"1.12 fold enrichment (6-mer frequency, TF over GST control)"
same,binding signal,ETV3L,"1.07 fold enrichment (6-mer frequency, TF over GST control)"
same,binding signal,ETS2,"1.17 fold enrichment (6-mer frequency, TF over GST control)"
same,binding signal,SPDEF,"1.21 fold enrichment (6-mer frequency, TF over GST control)"
same,binding signal,ETV7,"1.22 fold enrichment (6-mer frequency, TF over GST control)"
same,binding signal,ELF5,"1.21 fold enrichment (6-mer frequency, TF over GST control)"
same,binding signal,ETV3,"1.24 fold enrichment (6-mer frequency, TF over GST control)"
same,binding signal,ETV6,"1.19 fold enrichment (6-mer frequency, TF over GST control)"
